Source: PubChem BioAssay (NCATS)
Unmarked numbers belong to inactive results. For some assays here: Measured potencies and affinities stand elsewhere. The source made the active and inactive calls. The rule behind the calls is not given here.

Assays:
[1] = Ebola virus entry assay, green fluorescence channel
[2] = Ebola virus entry assay, ratio channel
[3] = Ebola virus entry assay, green channel fluorescence
[4] = Ebola virus entry assay, reporter ratio channel; AC50: Channel type: primary unless noted; outcome: Channel type: primary unless noted
[5] = Ebola virus entry assay, blue channel (ratio component)
Throughout, for efficacy: 0% is about no effect.

| Structure (SMILES) | efficacy [1] | outcome [2] | outcome [3] | outcome [4] | outcome [5] | AC50 [4] |
| --- | --- | --- | --- | --- | --- | --- |
| CC(C)=CCC/C(C)=C/CO | -28.2% | inactive | inactive | inactive | inactive |  |
| COc1cc(C(=O)OC(COCCC(C)C)CN2CCOCC2)cc(OC)c1OC (stereo not given) | 27.7% | inactive | inactive | inactive | inactive |  |
| CC(=O)NC(=O)c1ccccc1O | -28.5% | inactive | inactive | inactive | inactive |  |
| CCOc1nc2cccc(C(=O)O)c2n1Cc1ccc(-c2ccccc2-c2nn[nH]n2)cc1 | 27.1% | inactive | inactive | inactive | inactive |  |
| Nc1ccc([N+](=O)[O-])c(C(F)(F)F)c1 | -37.2% | inactive | inactive | inactive | inactive |  |
| CC(C)(C)C1CCC(CC2=C(O)c3ccccc3C(=O)C2=O)CC1 (stereo not given) | -22.8% | inactive | inactive | inactive | inactive |  |
| O=C(CN1CCNCC1)NC1CCCCC1 | 48.3% | inactive | inactive |  | inactive | 35.5 µM (active) |
| FC1(F)C(F)(F)C(F)(F)C2(F)C(F)(F)C(F)(F)C(F)(F)C(F)(F)C2(F)C1(F)F (stereo not given) | -14% | inactive | inactive | inactive | inactive |  |
| NS(=O)(=O)c1cc2c(cc1Cl)NC(CC1CCCC1)NS2(=O)=O (stereo not given) | 19% | inactive | inactive | inactive | inactive |  |
| O=C(O)c1ccc(S(=O)(=O)N(Cl)Cl)cc1 | -27.5% | inactive | inactive | inactive | inactive |  |
| Nc1ccc(C(=O)O)cc1 | -10.9% | inactive | inactive | inactive | inactive |  |
| OC1(c2ccccc2)CCNCC1 | 9.98% | inactive | inactive | inactive | inactive |  |
| Nc1ccc(S(=O)(=O)NCc2ccccc2)cc1 | 27.6% | inactive | inactive | inactive | inactive |  |
| CC(=O)NCCCCCC(=O)O | -20.5% | inactive | inactive | inactive | inactive |  |
| O=C(NC(Cc1cc(=O)[nH]c2ccccc12)C(=O)O)c1ccc(Cl)cc1 (stereo not given) | -33.1% | inactive | inactive | inactive | inactive |  |
| CC(=O)[C@H]1CC[C@H]2[C@@H]3C=CC4=CC(=O)CC[C@@]4(C)[C@@H]3CC[C@]12C | 16% | inactive | inactive | inactive | inactive |  |

| Structure (SMILES) | efficacy [1] | outcome [2] | outcome [3] | outcome [4] | outcome [5] | AC50 [4] |
| --- | --- | --- | --- | --- | --- | --- |
| OC[C@H]1O[C@@H](Oc2ccc(O)cc2)[C@H](O)[C@@H](O)[C@@H]1O | -11.6% | inactive | inactive | inactive | inactive |  |
| CC(CC(C#N)(c1ccccc1)C(C)C)N(C)C (stereo not given) | -15% | inactive | inactive | inactive | inactive |  |
| Cc1ccc(C(=O)c2ccc(CC(=O)O)n2C)cc1 | 11.5% | inactive | inactive | inactive | inactive |  |
| O=C(CCOCCOCCOCCOCCC(=O)Nc1c(I)cc(I)c(C(=O)O)c1I)Nc1c(I)cc(I)c(C(=O)O)c1I | -16.9% | inactive | inactive | inactive | inactive |  |
| Cc1ccccc1C(=O)Nc1ccc(C(=O)N2CCCC(N(C)C)c3ccccc32)cc1 (stereo not given) | 11.8% | inactive | inactive | inactive | inactive |  |
| Cc1nc(-c2ccc(Cl)cc2)oc1COC(C)(C)C(=O)O | -18.2% | inactive | inactive | inactive | inactive |  |
| NCCS(=O)(=O)O | 39.2% | inactive | inactive | inactive | inactive |  |
| O=C(CCCl)NCc1ccccc1 | -26.1% | inactive | inactive | inactive | inactive |  |
| CC(C)(C)c1cc(C=O)cc(C(C)(C)C)c1O | 23.6% | inactive | inactive | inactive | inactive |  |
| Cc1cccc(C)c1NC(=O)c1cc(S(N)(=O)=O)c(Cl)cc1O | -19.2% | inactive | inactive | inactive | inactive |  |
| Nc1ccc(S(=O)(=O)NC(=O)c2ccccc2)cc1 | -38.1% | inactive | inactive | inactive | inactive |  |
| CNCC(O)c1ccc(O)c(O)c1 (stereo not given) | 44.4% | inactive | inactive | inactive | inactive |  |
| CCCCOCCOC(=O)c1cccnc1 | -26.3% | inactive | inactive | inactive | inactive |  |
| O=c1cc(O)c(Cl)c[nH]1 | -17.7% | inactive | inactive | inactive | inactive |  |
| CCCCCCCCCCCCSCCOCCO | -41.3% | inactive | inactive | inactive | inactive |  |
